Laboratory results from publication PMC5540273 (PLoS ONE, 2017).

Experiments:
Conditions in all cases: concentration: 1 μM, replicates: in singlicate; n = 1
[1] = test system: ADCK4
[2] = test system: AKT1
[3] = test system: AKT2
[4] = test system: AKT3
[5] = test system: ALK
[6] = test system: T1, AMPK-alpha1
T1 construct: gene PRKAA1

[7] = test system: T2, AMPK-alpha2
T2 construct: gene PRKAA2

[8] = test system: ANKK1
[9] = test system: T3, ARK5
T3 construct: gene NUAK1

[10] = test system: T4, ASK1
T4 construct: gene MAP3K5

[11] = test system: T5, ASK2
T5 construct: gene MAP3K6

[12] = test system: AURKA
[13] = test system: AURKB
[14] = test system: AURKC
[15] = test system: AXL
[16] = test system: T6, BIKE
T6 construct: gene BMP2K

[17] = test system: BLK
[18] = test system: BMPR1A
[19] = test system: BMPR1B
[20] = test system: BMPR2
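Also: KINOMEscan kinase panel screen.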

Row | SMILES | %Inh [1] | %Inh [2] | %Inh [3] | %Inh [4] | %Inh [5] | %Inh [6] | %Inh [7] | %Inh [8] | %Inh [9] | %Inh [10] | %Inh [11] | %Inh [12] | %Inh [13] | %Inh [14] | %Inh [15] | %Inh [16] | %Inh [17] | %Inh [18] | %Inh [19] | %Inh [20]
1 | Nc1ncnc2c1nc(-c1ccccc1)n2-c1ccccc1 [SKF-97293] | 0% | 2% | 3% | 16% | 52% | 23% | 31% | 29% | 0% | 0% | 29% | 24% | 47% | 0% | 14% | 4% | 0% | 8% | 17% | 46%
2 | Cc1ccc(C(=O)N2CC[C@@H](O)C2)cc1-n1c(C)cc(OCc2ccc(F)cc2F)c(Br)c1=O | 66% | 0% | 0% | 0% | 0% | 2% | 0% | 0% | 0% | 0% | 0% | 0% | 0% | 0% | 0% | 0% | 70% | 0% | 54% | 0%
3 | Cc1ccc(S(=O)(=O)Nc2ccc(Nc3nccc(Nc4cccc5[nH]ncc45)n3)cc2)cc1 [GSK581271] | 87% | 0% | 0% | 0% | 24% | 0% | 0% | 0% | 5% | 0% | 0% | 99.8% | 37% | 52% | 0% | 65% | 0% | 0% | 0% | 4%
4 | Cc1cccc(Nc2nc(N[C@H]3CCNC3)ncc2C(N)=O)c1.Cl [GSK2197149] | 0% | 0% | 7% | 0% | 47% | 22% | 33% | 79% | 34% | 0% | 3% | 0% | 0% | 58% | 24% | 96.9% | 69% | 0% | 0% | 0%
5 | COc1cccc(C2=C(Nc3ccc(Cl)c(C(=O)O)c3)C(=O)NC2=O)c1 [SB-390769] | 22% | 0% | 0% | 0% | 36% | 6% | 2% | 99.4% | 24% | 12% | 100% | 0% | 39% | 23% | 3% | 16% | 10% | 0% | 0% | 100%
6 | CC(C)c1nc(-c2cccc(NS(=O)(=O)c3c(F)cccc3F)c2F)c(-c2ccnc(Nc3ccc(N4CCOCC4)nc3)n2)s1 [GSK2008607] | 100% | 0% | 0% | 0% | 28% | 97% | 98.8% | 29% | 0% | 0% | 3% | 93.6% | 91.8% | 53% | 97.5% | 24% | 99.7% | 53% | 98.5% | 0%
7 | Cc1ccc(C)c(NC(=O)NC2CCN(c3ccnc(Nc4ccc(F)cc4)n3)C2)c1 (centres unmarked) [GSK1379720] | 48% | 0% | 19% | 0% | 28% | 7% | 0% | 0% | 0% | 0% | 0% | 0% | 48% | 76% | 0% | 23% | 24% | 0% | 0% | 21%
8 | CC(=O)Nc1nc2cnc(Nc3cc(NC(=O)c4cccc(C5(C#N)CC5)c4Cl)ccc3C)nc2s1 | 0% | 7% | 13% | 0% | 0% | 7% | 21% | 0% | 2% | 0% | 0% | 0% | 26% | 0% | 0% | 0% | 45% | 0% | 0% | 2%
9 | O=C(Nc1cccc(Oc2ccc3nc(NC(=O)C4CC4)cn3n2)c1)c1ccccc1C(F)(F)F | 12% | 0% | 0% | 0% | 22% | 0% | 3% | 1% | 0% | 0% | 0% | 89% | 92.8% | 77% | 75% | 79% | 25% | 0% | 0% | 0%
10 | c1ccc(-c2cnc3nccnn23)cc1 [AH20685] | 17% | 0% | 0% | 0% | 20% | 0% | 0% | 0% | 0% | 0% | 0% | 0% | 13% | 0% | 0% | 0% | 37% | 0% | 0% | 0%
